Measured values: the supplement of paper PMC11417369
In all, about 25,000 sequences were measured (“ln(normalized median fluorescence intensity)”: median about 9.7, highest 2% from about 11 on). What follows is part of a selection rich in the highest values, with near analogues and random picks from the rest.

What follows are sequences tested on PfAP2-HC AP2 domain (GST-tagged) (assay: gcPBM binding intensity (ln(normalized median fluorescence intensity)); higher = stronger DNA binding).
Method in brief: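 Binding intensity is the highest Masliner-normalised natural-log median intensity over replicate spots in either probe orientation. To obtain it, GST-tagged P. falciparum DNA-binding domains made in E. coli were incubated for 1 h on an Agilent 4 × 180k array of primer-extended double-stranded 36-bp intergenic genomic probes plus negative controls. Detection used Alexa488 anti-GST antibody with scanning at 488 nm.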

In order of falling “gcPBM binding intensity (ln)” value:
1. CAAAAAAACAAACACACACACACACCCATATATATA [CACACA_site3653]  11.5
2. AAAAAAAAAAAACACACACACACACCCATACATACA [CACACA_site707]  11.4
3. AAAAAAAACATACATACACACACATAAATATATATA [CACACA_site8864]  11.4
4. AAAAAAAAAAAAAACACACACACACCCAAATATATA [CACACA_site1169]  11.3
5. AAAAAAAAAAAACACACACACACATACCCATACATA [CACACA_site5575]  11.3
6. AAAAAGAAAAAACTTACACACATATATACACCCATG [CACACA_site8079]  11.3
7. AAAAAAAAAAAAAAAACACACATACACCCAGACACA [CACACA_site5807]  11.3
8. TACATAAATTAAAACACACACACACTAATAAAAAAA [CACACA_site8712]  11.3
9. TATACTCAGAAACACACACACACACCCAAAAAAAAA [CACACA_site4434]  11.1
10. CACAAACACCCAAACACACACACACCGACATACATA [CACACA_site4410]  11.1
11. CATACATACAAACACACACACACACCCATATATATA [CACACA_site2918]  11.1
12. AAAAAAAAAAAACACACACACACACCCATATACATA [CACACA_site2664]  11
13. AACATACATAAACACACACACACACCCACAGAGACA [CACACA_site4430]  11
14. AAAAAACACCCATACACACACACACCGATATATATA [CACACA_site5808]  11
15. AATACTAAAACCCATACACACACATATATATAGTAC [CACACA_site9041]  11
16. ATTTCATAAATTAAACGTACATAATACACACACATG [XGTACX_site4155]  11
17. TACAATTTAAAACACACACACAATAATACATATATA [CACACA_site1251]  11
18. AAAACACCCAAACACACACACACATATATATATATA [CACACA_site9119]  10.8
19. TATACATACATACATACACACACACCGATATATACA [CACACA_site8184]  10.8
20. AAAAAACAGACATACACACACACACCCATATATATA [CACACA_site3392]  10.8
21. AACATACATAAACACACACACACACCCACACCCACA [CACACA_site8058]  10.8
22. TATATACACAAACACACACACACATACACCCACATA [CACACA_site8504]  10.8
23. GTATAATAGAAACACACACACACACCCAAAAAAAAA [CACACA_site2010]  10.7
24. CAAACACCCAAACACACACACACATACATACATACA [CACACA_site8044]  10.7
25. CATACATACAAACACACACACACACCGATATATATA [CACACA_site8952]  10.7
26. AAAAAAAAAAAACACACACACACACCCAAATATATA [CACACA_site150]  10.6
27. AACAAAAAAACAAACACACACACACCCATATATATA [CACACA_site3652]  10.6
28. AAAAAAAAAAAAAACACACACACACCCACATATACA [CACACA_site2663]  10.6
29. TAAACATACAGATACACACACACACCCACAGAGACA [CACACA_site4429]  10.6
30. TACTAAAACCCATACACACACATATTTATAGTACCA [CACACA_site7484]  10.6
31. CATATACATAAACACACACACACATAAATAAATATA [CACACA_site4864]  10.6
32. AAAAAAAAAAAAAAAACACACACATACACCCAAAAA [CACACA_site7910]  10.5
33. AAAAAAAAAAAAAACACACACACACCCATACCCATA [CACACA_site5577]  10.5
34. TACATAAATTAAAACACACACACACTAAAAAAAAAA [CACACA_site7130]  10.5
35. AATATATTTTAATACACACACACATATATATATATA [CACACA_site5969]  10.4
36. TTAAAAAAAAAACACACACACATACCCATATATATA [CACACA_site5768]  10.4
37. CATACACCCAGACACACACACATATATATATATATA [CACACA_site634]  10.4
38. AAAAAACATACATACACACACATAAATATATATATT [CACACA_site2699]  10.4
39. AACACCCAAAAACACACACACATACATACATACATA [CACACA_site4411]  10.3
40. AAAAAAACATGAAACACACACAAATATTTATTTATA [CACACA_site6967]  10.2
41. AAAAAAAAAAAAAAAACACACATACACCCCCACCCA [CACACA_site9117]  10.2
42. AAAAAGAAAAAACTTACACACATATATACCCCCATG [CACACA_site4463]  10.2
43. AATATATACACATGCGCACACACAAGTGGGAAATTT [CACACA_site8527]  10.2
44. AAACGTACATAATACACACACATGTATACATATAAA [CACACA_site2048]  10.2
45. ATAAAAATATTACGCACACACAAACTTATTCATTAT [CACACA_site1969]  10.2
46. ATATATATTTAAACTACACACGCATATCTTAGAAAT [CACACA_site8348]  10.1
47. AAAAAAAAAAAAAAAAAAAAACACCCAAAAAAATAT [XGTACX_negctrl_site210]  10.1
48. TATTTTGTTCTTTCCACACACAAATACAGATATTGT [CACACA_site6097]  10.1
49. AAAAAATATGCATATACACACATATGTATAAATAAC [CACACA_site7090]  10.1
50. TATTTAACACCTTATACACACTTTCTTCCTTTTTTA [CACACA_site4590]  10.1
51. CACCCATACACATACAAACACACATTCTATATATAT [CACACA_site1600]  10.1
52. TATAATTTAAAATACACACACATATATATAATATAT [CACACA_site2000]  10.1
53. TAAACACCCATACATACACACATACATACACCCATA [CACACA_site5125]  10
54. AAAAAGAAAAAACTTACACACATATATACAGACATG [CACACA_site550]  10
55. TTTAAAACCTTACATACACACAAATATATATATATA [CACACA_site677]  10
56. ACTGTACTATAAAATACACACATATAAATATAAATA [CACACA_site3009]  9.99
57. AATATTTAATTCAACACACATACATATTTATTAAAA [CACACA_site2342]  9.99
58. ACAATTTACACTTAAACACACAAAAAAAAGTTATAT [CACACA_site7056]  9.98
59. ACATTCACAAAATTTTGTACACATATATATATATAT [XGTACX_site3518]  9.96
60. GAAATAATTTCATATACACACATATACATACATACA [CACACA_site1358]  9.95
61. ATAGAAACATATTGACGTACAGTATAATAATACAGT [XGTACX_site197]  9.91
62. ATATAATGAATTATTAGAAAATAAAATGAATAAAGT [CACACA_negctrl_site690]  9.87
63. ATGTGTATATGTTAATGTACAAATTTTGAAAATGCC [XGTACX_site2685]  9.86
64. TATTATTTATATGATACACACGTACATATACACATA [CACACA_site9275]  9.86
65. TACTTACATATAATAACACACAAGAAAAAAATAAAA [CACACA_site1033]  9.83
66. TAAAACAGAATGAGGAGTACAAAAAGAAGAAAAGGG [XGTACX_site1246]  9.83
67. AGATACAAGCACTATAGTACACATACTAAAAATATA [XGTACX_site5849]  9.73
68. CATTTAACATAAATTAAACACACAATATAATACATT [CACACA_site8333]  9.73
69. ACCTAAAAGGTATAATATATAAATAAAAAAAAAAAT [CACACA_negctrl_site134]  9.72
70. ATAAAATGAAATATATGTACGCATCACTTGTTGAAC [XGTACX_site4530]  9.72
71. TGAAATACGAATTATTGTACTTATGTGTAAGATGGC [XGTACX_site4472]  9.71
72. TTATATGTATATATAGTGCAGAACAAAAGATTATAT [GTGCAC_site9599]  9.7
73. ATATATTTATATATATGTACATATTATGTTAAGAAA [XGTACX_site1111]  9.69
74. AATATAAATTTATATTGTACATATTTTATTATATGT [XGTACX_site905]  9.67
75. ATATATAAATTTTAGTGTACATTAATTTTTTTTTTT [XGTACX_site7782]  9.64
76. TTTTGTTGTATGATAATTCTTTTATCAATATGTCTT [TGCATGCA_negctrl_site567]  9.63
77. AAAAATTAAATAAATTTACACACTAATAATTACATA [CACACA_site8260]  9.63
78. AAGTATTATATATTTTGTACATATATAAAACCACAA [XGTACX_site5508]  9.61
79. CAATTTGGTGTACAGGTGCACATGCCTCACGATAAA [GTGCAC_site9650]  9.61
80. GGACTTTATAAAAATGGTACACGCAATTCTATAATC [XGTACX_site6515]  9.61
81. TATATATTTTTATGTGTGCACTGTTTCATAAAAGAA  9.61
82. TATTATATCTTATATGTATATTCCCACAAATTATAT [GTGCAC_negctrl_site362]  9.59
83. ACTAATATGTATATATATATATATATATATATATAT [CACACA_negctrl_site141]  9.58
84. TTTTAAAGAAAATATTTTATCATTATTTTTTGTACT [CACACA_negctrl_site1648]  9.57
85. TCTTAATTTGTTATATGTACATAATATAATTGTATA [XGTACX_site5184]  9.55
86. AAAAAAAAAAAAAAAAAAAAATATATATATATATAT [GTGCAC_negctrl_site426]  9.47
87. TTTAATAATATAATGTGTACTTAAAAATTTATATAT [XGTACX_site5821]  9.44
88. CATTTTGTTTTAAAGTGTACATTATGTAATATAAAA [XGTACX_site647]  9.33
89. TATTATTATTTTATGGTGCAAAAAAAAAAAAAAAAA  8.83
